PubChem BioAssay (Tox21)
Values joined by “and” are separate entries in the source; they are usually repeats but may differ in a detail not shown here. Equal entries are not always repeated. Values without a mark were called inactive. Results filed as inconclusive are left out. A call without a number means that no potency is given here. Active and inactive are the calls of the source. Unless noted, calls follow the shape of the dose curve; as a rule, active = well fitted curve in the direction sought with a large enough effect in the repeat runs; inconclusive = weak or mixed curves; inactive = no such curve, though single readings can be large; an effect the other way counts as inactive or inconclusive.

Columns and labels:
[1] = qHTS assay for small molecules that induce genotoxicity in human embryonic kidney cells expressing luciferase-tagged ATAD5 (AID 651632); also: nearly all actives have a fitted effect of over 15% in size
Procedure, shortened: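 Quantitative HTS in HEK293T expressing luciferase-tagged ATAD5, whose levels rise upon DNA damage. Exposure ran 16 hr at 37C and 5% CO2, with luminescence read 30 min after Amplite addition at room temperature.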

[2] = qHTS assay for small molecule agonists of the p53 signaling pathway - cell viability (AID 651633; calls by dose curve;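 also: p53RE-bla HCT reporter cells with a stable beta-lactamase p53 reporter; series mostly up to about 83 µM; nearly all actives have a fitted effect of over 30% in size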)
Procedure, shortened: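 p53RE-bla cells were treated with compound for 16 hours at 37 C. Cytotoxicity was then measured as CellTiter-Glo luminescence after 30 min at room temperature.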

[3] = qHTS assay for small molecules that induce genotoxicity in human embryonic kidney cells expressing luciferase-tagged ATAD5 - cell viability (AID 651634; calls by dose curve; also: nearly all actives have a fitted effect of over 25% in size)
Procedure, shortened: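 After 15.5 hr incubation with compound at 37C, 5% CO2, HEK293T ATAD5-luciferase cells received CellTiter-Fluor reagent; fluorescence intensity was quantified following 30 min at 37C.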

[4] = qHTS assay for small molecule disruptors of the mitochondrial membrane potential - cell viability (AID 720634; calls by dose curve;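 also: human HepG2 liver cancer cells; series mostly up to about 83 µM; nearly all actives have a fitted effect of over 20% in size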)
Procedure, shortened: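 ATP-based luminescent viability readout (CellTiter-Glo, 30 min, room temperature) in HepG2 cells multiplexed with the m-MPI membrane potential dye; compound exposure lasted 1 hr at 37 C.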

[5] = qHTS assay for small molecule disruptors of the mitochondrial membrane potential (AID 720635); also: potency is read from the fitted curve at half-maximal effect
Procedure, shortened: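 HepG2 cells exposed to compound 1 hr at 37C, then Mito-MPS dye 30 min. Ratio read of aggregate (540/590 nm) versus monomer (490/535 nm) fluorescence.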

[6] = qHTS assay to test for compound auto fluorescence at 590 nm (red) in HepG2 cells (AID 720674)
Procedure, shortened: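 Seeding: 2,000 HepG2 cells/well, MEM/10% FBS, overnight 37 C. Dosing: compound vs DMSO. Incubation: 1 hr, 37 C, 5% CO2. Read: fluorescence 540 ex/590 em, Rose Bengal sodium as red reference.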

[7] = qHTS assay to test for compound auto fluorescence at 535 nm (green) in HepG2 cells (AID 720675)
[8] = qHTS assay to test for compound auto fluorescence at 460 nm (blue) in HEK293 cells (AID 720678)
Procedure, shortened: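 Auto fluorescence in the blue band was quantified as triamterene equivalency. HEK293 cells were seeded at 2,000/well, dosed after a 4-5 hr attachment, and kept overnight at 37C before the 405/460 nm reading.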

[9] = qHTS assay to test for compound auto fluorescence at 590 nm (red) in HEK293 cells (AID 720679)
Procedure, shortened: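 Autofluorescence equivalency to Rose Bengal sodium, 540/590nm, in HEK293 cells exposed overnight to 23 nL compound per well.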

[10] = qHTS assay to test for compound auto fluorescence at 535 nm (green) in HEK293 cells (AID 720680)
[11] = qHTS assay to test for compound auto fluorescence at 460 nm (blue) in HEK293 cell free culture (AID 720681)
Procedure, shortened: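 Compounds were added to cell-free DMEM with 10% FBS and fluorescence read directly. The blue channel used 405 nm excitation and 460 nm emission, with triamterene as the reference fluorophore.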

[12] = qHTS assay to test for compound auto fluorescence at 535 nm (green) in HEK293 cell free culture (AID 720682)
Procedure, shortened: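 Green-channel intensity (Ex/Em 485/535 nm) was recorded from compound-treated wells containing only DMEM with 10% FBS. Fluorescein provided the equivalency standard.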

[13] = qHTS assay to test for compound auto fluorescence at 590 nm (red) in HEK293 cell free culture (AID 720683)
Procedure, shortened: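 Cell-free wells of DMEM with 10% FBS received compound, and intrinsic fluorescence was read at excitation/emission 540/590 nm. Values expressed as equivalence to Rose Bengal sodium.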

[14] = qHTS assay to test for compound auto fluorescence at 590 nm (red) in HepG2 cell free culture (AID 720684)
Procedure, shortened: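 Auto fluorescence equivalency versus Rose Bengal sodium, red channel Ex/Em 540/590 nm; compounds in cell-free MEM/10% FBS; DMSO vehicle control.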

[15] = qHTS assay to test for compound auto fluorescence at 460 nm (blue) in HepG2 cell free culture (AID 720685)
Procedure, shortened: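 Cell-free plates of MEM plus 10% FBS received 23 nL compound or DMSO vehicle; blue-channel (405/460 nm) intensity scored against triamterene as reference fluorophore.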

[16] = qHTS assay to test for compound auto fluorescence at 535 nm (green) in HepG2 cell free culture (AID 720686)
[17] = qHTS assay to test for compound auto fluorescence at 460 nm (blue) in HepG2 cells (AID 720687)
Procedure, shortened: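 HepG2 cells in MEM with 10% FBS, attached overnight at 37 C, were exposed to compound or DMSO for 1 hr at 37 C, 5% CO2. Blue fluorescence was read at 405/460 nm, with triamterene as reference fluorophore.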

[18] = target: Glucocorticoid receptor (Homo sapiens) (UniProt P04150); assay: qHTS assay to identify small molecule agonists of the glucocorticoid receptor (GR) signaling pathway (AID 720691; active = well fitted activation curve with a large enough effect in the signal ratio in the repeat runs, not every such curve was filed as active; the % refers to the signal ratio)
Procedure, shortened: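 Cells: GR-bla HeLa, endogenous GR with stably integrated GRE-beta-lactamase reporter. Treatment 18 h, 37 C, compounds delivered in DMSO. Detection via LiveBLAzer B/G FRET substrate, 2 h RT, fluorescence intensity.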

[19] = target: Glucocorticoid receptor (Homo sapiens) (UniProt P04150); assay: qHTS assay to identify small molecule antagonists of the glucocorticoid receptor (GR) signaling pathway (AID 720692; active = well fitted inhibition curve with a large enough effect in the signal ratio in the repeat runs, not every such curve was filed as active; the % refers to the signal ratio)
Procedure, shortened: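 Quantitative HTS in antagonist format: HeLa cells expressing endogenous GR and a stably integrated GRE-bla reporter, stimulated with 5 nM dexamethasone (final) alongside test compounds for 18 h.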

Glucocorticoid receptor (Homo sapiens), sequence (P04150 whole entry, looked up): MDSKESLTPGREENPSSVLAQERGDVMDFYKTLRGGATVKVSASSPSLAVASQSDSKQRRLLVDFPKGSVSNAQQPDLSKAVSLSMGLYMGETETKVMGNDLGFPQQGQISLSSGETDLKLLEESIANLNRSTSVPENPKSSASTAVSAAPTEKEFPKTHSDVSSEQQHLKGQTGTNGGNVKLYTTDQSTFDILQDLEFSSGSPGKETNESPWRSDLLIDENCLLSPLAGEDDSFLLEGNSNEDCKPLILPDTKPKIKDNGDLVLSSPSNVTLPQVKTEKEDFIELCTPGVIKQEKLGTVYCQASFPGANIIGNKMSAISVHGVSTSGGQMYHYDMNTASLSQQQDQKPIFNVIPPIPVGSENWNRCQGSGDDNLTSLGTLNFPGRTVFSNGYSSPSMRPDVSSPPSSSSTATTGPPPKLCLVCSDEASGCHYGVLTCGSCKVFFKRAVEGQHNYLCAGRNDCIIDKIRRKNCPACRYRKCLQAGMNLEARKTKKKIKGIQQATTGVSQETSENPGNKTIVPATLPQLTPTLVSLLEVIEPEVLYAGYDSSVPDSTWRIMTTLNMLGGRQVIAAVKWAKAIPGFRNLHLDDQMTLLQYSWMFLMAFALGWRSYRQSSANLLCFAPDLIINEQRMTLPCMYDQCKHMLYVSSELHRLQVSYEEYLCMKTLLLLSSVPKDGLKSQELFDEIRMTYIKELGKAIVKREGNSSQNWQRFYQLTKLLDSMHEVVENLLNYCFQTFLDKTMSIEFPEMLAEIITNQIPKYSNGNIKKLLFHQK

Question: Which results are given for `CC1C=[C-]C=C1.[C-]#[O+].[C-]#[O+].[C-]#[O+].[Mn]`?
Answer: outcome [1]: inactive; outcome [2]: inactive; outcome [3]: inactive; Potency [4]: inactive; Potency [5]: inactive; outcome [6]: inactive; outcome [7]: inactive; outcome [8]: inactive; outcome [9]: inactive; outcome [10]: inactive; outcome [11]: inactive; outcome [12]: inactive; outcome [13]: inactive; outcome [14]: inactive; outcome [15]: inactive; outcome [16]: inactive; outcome [17]: inactive; outcome [18]: inactive; Potency [19]: inactive

Question: What does the source list for `C1CC2OC2CC1C1CO1` (stereo not drawn)?
Answer: outcome [1]: inactive; outcome [2]: inactive; outcome [3]: inactive; Potency [4]: inactive; Potency [5]: inactive; outcome [6]: inactive; outcome [7]: inactive; outcome [8]: inactive; outcome [9]: inactive; outcome [10]: inactive; outcome [11]: inactive; outcome [12]: inactive; outcome [13]: inactive; outcome [14]: inactive; outcome [15]: inactive; outcome [16]: inactive; outcome [17]: inactive

Question: Which outcome [1] does the source give for `Clc1ccccc1Cl` here?
Answer: inactive

Question: And the outcome [2]?
Answer: inactive

Question: What about the outcome [3] of the same compound?
Answer: inactive

Question: What about the Potency [4] of the same compound?
Answer: inactive

Question: And the Potency [5]?
Answer: inactive

Question: And the outcome [6]?
Answer: inactive

Question: What about the outcome [7] of the same compound?
Answer: inactive

Question: What about the outcome [8] of the same compound?
Answer: inactive

Question: And the outcome [9]?
Answer: inactive

Question: What about the outcome [10] of the same compound?
Answer: inactive

Question: And the outcome [11]?
Answer: inactive

Question: What about the outcome [12] of the same compound?
Answer: inactive

Question: What about the outcome [13] of the same compound?
Answer: inactive

Question: And the outcome [14]?
Answer: inactive

Question: And the outcome [15]?
Answer: inactive

Question: And the outcome [16]?
Answer: inactive

Question: And the outcome [17]?
Answer: inactive

Question: And the outcome [18]?
Answer: inactive

Question: What about the Potency [19] of the same compound?
Answer: inactive

Question: What does the source list for `Cc1cccc([N+](=O)[O-])c1`?
Answer: outcome [1]: inactive; outcome [2]: inactive; outcome [3]: inactive; Potency [4]: inactive; Potency [5]: inactive; outcome [6]: inactive; outcome [7]: inactive; outcome [8]: inactive; outcome [9]: inactive; outcome [10]: inactive; outcome [11]: inactive; outcome [12]: inactive; outcome [13]: inactive; outcome [14]: inactive; outcome [15]: inactive; outcome [16]: inactive; outcome [17]: inactive; outcome [18]: inactive

Question: What does the source list for `CCC(C)(CC)c1cc(NC(=O)c2c(OC)cccc2OC)on1`?
Answer: outcome [1]: inactive; outcome [3]: inactive; Potency [4]: inactive; Potency [5]: 27.4 µM (active) and 20.9 µM (active); outcome [6]: inactive; outcome [7]: inactive; outcome [8]: inactive; outcome [9]: inactive; outcome [10]: inactive; outcome [11]: inactive; outcome [12]: inactive; outcome [13]: inactive; outcome [14]: inactive; outcome [15]: inactive; outcome [16]: inactive; outcome [17]: inactive

Question: What does the source list for `CC(C)C#N`?
Answer: outcome [1]: inactive; outcome [2]: inactive; outcome [3]: inactive; Potency [4]: inactive; Potency [5]: inactive; outcome [6]: inactive; outcome [7]: inactive; outcome [8]: inactive; outcome [9]: inactive; outcome [10]: inactive; outcome [11]: inactive; outcome [12]: inactive; outcome [13]: inactive; outcome [14]: inactive; outcome [15]: inactive; outcome [16]: inactive; outcome [17]: inactive; outcome [18]: inactive; Potency [19]: inactive
